# According to the supplement of paper PMC6555819:
# How the values were obtained:
# Assay in all cases: PBM binding z-score (relative to random genomic background probes); higher = stronger binding; sequences stand for … in GC…GCGATTGACAGCGTAGAATGAAGG
# [1] = test system: PPARg:RXRa DBDmut IVT, anti-RXR (DBD mutation: RXRa K156A/R161A, NR concentration 270 nM, RXRa partner concentration 90 nM)
# In short: (§1)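 Binding buffer was PBS pH 7.4 with 2% milk, 0.02% Triton X-100, 1 mM DTT, 0.2 mg/mL BSA and 0.4 mg/ml salmon testes DNA. In it, ligand-free nuclear receptor dimers were incubated 1 h on custom Agilent 4×180K protein-binding microarrays carrying double-stranded probes. Antibodies against each partner (one per run) detected binding, and z-scores were calculated against random background probes after regression normalization of scanned fluorescence.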
# [2] = test system: PPARg:RXRa IVT, anti-PPARg (NR concentration 270 nM, RXRa partner concentration 90 nM)
# In short: as §1
# [3] = test system: PPARg DBDmut:RXRa IVT, anti-PPARg (DBD mutation: PPARg1 K132A/R137A, NR concentration 270 nM, RXRa partner concentration 90 nM)
# In short: as §1
# [4] = test system: PPARg DBDmut IVT, anti-PPARg (DBD mutation: PPARg1 K132A/R137A, NR concentration 270 nM)
# In short: as §1
# [5] = test system: PPARg homodimer (NR concentration 180 nM)
# In short: as §1
# [6] = test system: PXR:RXRa (NR concentration 270 nM, RXRa partner concentration 90 nM)
# In short: as §1
# [7] = test system: PXR homodimer (NR concentration 270 nM)
# In short: as §1
# [8] = test system: RARa:RXR (NR concentration 270 nM, RXRa partner concentration 90 nM)
# In short: as §1
# [9] = test system: RARa homodimer (NR concentration 270 nM)
# In short: as §1
# [10] = test system: RARb:RXRa (NR concentration 270 nM, RXRa partner concentration 90 nM)
# In short: as §1
# [11] = test system: RARb homodimer (NR concentration 270 nM)
# In short: as §1
# [12] = test system: RARg:RXRa (NR concentration 270 nM, RXRa partner concentration 90 nM)
# In short: as §1
# [13] = test system: RARg homodimer (NR concentration 270 nM)
# In short: as §1
# [14] = test system: RXRa DBDmut IVT, anti-RXR (DBD mutation: RXRa K156A/R161A, NR concentration 90 nM)
# In short: as §1
# [15] = test system: RXRa homodimer (NR concentration 180 nM)
# In short: as §1
# [16] = test system: THRa:RXRa (NR concentration 90 nM, RXRa partner concentration 90 nM)
# In short: as §1
# [17] = test system: THRa homodimer (NR concentration 90 nM)
# In short: as §1
# [18] = test system: VDR homodimer (NR concentration 270 nM)
# In short: as §1
Sequence,PBM binding z-score [1],PBM binding z-score [2],PBM binding z-score [3],PBM binding z-score [4],PBM binding z-score [5],PBM binding z-score [6],PBM binding z-score [7],PBM binding z-score [8],PBM binding z-score [9],PBM binding z-score [10],PBM binding z-score [11],PBM binding z-score [12],PBM binding z-score [13],PBM binding z-score [14],PBM binding z-score [15],PBM binding z-score [16],PBM binding z-score [17],PBM binding z-score [18]
CCGCCTAGGTCAGGGCCAGTATAGGAGGAACGTT,0.73,1.29,-1.13,-2.07,0.393,0.629,-0.663,1.47,-0.0818,3.43,2.62,2.86,3.33,-0.193,1.74,2.2,0.59,-0.22
AGAACGAGGGCAATGTGTTGATAGCACGGGTGGC,3.49,2.88,0.318,-0.0765,0.0511,0.325,0.276,0.248,-0.364,2.05,1.23,1.16,1.44,1.74,0.945,0.861,-0.000904,0.944
CGTCCAAGGTCAATGCTAGGTCAGCGAAAGCATT,3.48,4.11,0.86,0.428,7.14,4.98,1.31,6.26,1.36,5.17,4.51,7.74,7.14,3.47,5.38,4.61,3.1,3.23
TCGAGTAGGTTACCAATGGGGCATACAGCTTTCT,3.13,3.01,-0.185,-0.3,-0.0294,0.327,-0.38,0.453,-0.62,0.89,0.633,1.41,0.627,0.223,1.01,0.248,-0.753,-0.212
ATACCAAGGTGATCGTCAGGTCGTTGATACTAAC,0.522,1.08,0.616,-0.131,0.369,1.24,0.399,1.23,-0.256,1.12,1.14,1.4,0.502,-0.0242,0.916,2.98,1.76,1.12
CCGACTGGCGCATAAGGTTACCATAAGCCAGCCC,-0.22,-0.617,-0.674,-0.756,0.0825,0.285,-0.103,0.776,0.248,0.721,0.729,0.235,0.126,-0.135,0.736,2.26,1.56,0.005
AGAACGAGGGCAATGAGATGATAGCACGGGTGGC,3.28,2.47,1.03,0.417,0.45,0.149,0.0572,0.235,0.363,2.05,0.913,0.982,1.72,1.59,0.713,0.651,0.199,0.718
CAAACTAGGTCACCGGAAGGTCTAAGTCCGCATG,8.57,9.1,1.59,1.51,2.47,2.44,0.0604,3.02,0.862,4.37,4.28,5.48,5.56,1.58,3.87,3.88,2.22,1.68
GCTTACGGGTCAAGGGTTATAGCATGAATAGAAT,3.76,5.31,1.91,1.82,3.12,4.69,0.12,7.06,0.958,4.27,3.07,5.54,4.39,1.86,7.3,3.14,0.219,0.975
ATACCAAGGTGATCGGGAGGTCGTTGATACTAAC,0.345,1.15,0.229,0.179,1.3,2.92,1.26,2.08,0.622,1.31,1.96,2.79,0.879,0.167,1.44,2.58,1.27,1.99
CGTCAAAGTTCAACTAAGGTAAAGTAAAGCACGC,0.496,2.11,0.89,1.16,3.47,5.32,2.92,4.16,2.06,5.39,3.97,6.03,6.89,3.88,5.08,5.01,1.49,3.59
CCTAGCAGGCCAGGGCCACTCAAGCATTTCGCTT,-0.0979,-0.384,-1.54,-0.795,-0.711,-1.11,-0.775,-0.903,-0.897,0.21,-0.124,-0.441,-0.124,-0.762,-0.718,-0.482,-0.794,-0.946
GCTGCTAGATCAACTGATGGTCAGCTAAAGCTCG,-0.127,-0.576,-0.911,-0.65,-0.483,-0.788,-0.885,-0.512,-1.53,-0.39,-0.449,-0.186,-0.352,-0.229,-0.482,-0.352,-1.12,-0.805
CGAACGAGGGCATGAGTTCATAGCAAATGCCGAT,3.09,2.4,-0.0442,-0.857,0.292,4.74,7.66,2.71,-0.81,3.01,2.53,3.42,2.88,3.85,3.03,2.73,0.469,6.18
TCTTGTAGATCAACAGGTTAAGAAAGCTGGCCAA,1.96,0.82,0.047,0.206,0.081,0.51,0.0471,0.981,-0.173,0.375,0.358,0.2,-0.172,0.696,0.726,0.203,-0.285,-0.285
ACTCGGAGGACAAAGGTCAGAGCGACGCCAGTGA,0.874,3.53,-0.107,-0.757,3.73,4.04,0.438,4.89,0.829,4.57,4.63,6.19,5.38,1.24,5.37,3.66,0.5,1.18

Sequence,PBM binding z-score [1],PBM binding z-score [2],PBM binding z-score [3],PBM binding z-score [4],PBM binding z-score [5],PBM binding z-score [6],PBM binding z-score [7],PBM binding z-score [8],PBM binding z-score [9],PBM binding z-score [10],PBM binding z-score [11],PBM binding z-score [12],PBM binding z-score [13],PBM binding z-score [14],PBM binding z-score [15],PBM binding z-score [16],PBM binding z-score [17],PBM binding z-score [18]
CCTAGTTGGTCAGGAGTTCACACACCGGATATGA,1.01,1.1,0.396,0.284,2.47,3.66,3.68,2.36,1.42,2.39,3.04,3.12,2.47,2.09,2.32,1.5,1.07,4.81
CCTACTGGGCCAATCAGAGGTCATTGATCATATG,4.6,4.19,1.25,0.284,4.19,5.06,3.38,5.18,0.519,3.27,4.14,4.56,3.26,0.861,3.82,3.13,1.38,3.81
TCTCGGAGGACACGGAGGTCAGAGCTTTCCAGAG,1.26,1.06,-0.769,-1.39,1,2.45,2.46,2.29,-0.596,3.25,3.7,3.54,3.91,0.792,2.47,3.34,1.77,2
TCTAGTTGGTCACGGAGGTCACGCACGACGGGTA,2.9,4.62,1.18,2.02,3.23,4.93,1.26,5.23,1.73,4.33,4.76,5.46,5.23,1.28,6.17,4.05,3.31,3.06
TTACCAAGGTGAGCTGAGGTCGTTGAGCCAACTC,0.949,1.75,-0.809,-0.728,-0.0553,5.03,0.369,2.08,-0.816,1.76,1.75,1.39,0.933,-0.158,1.48,4.77,2.04,1.96
GCCGACAGGTGAAACGCAGGTAACTCAGGGTGGC,0.757,0.528,-0.976,-1.57,-0.704,-0.343,-0.71,0.331,-1.11,0.705,-0.0352,0.819,0.229,-0.346,0.514,1.35,-0.657,-0.993
CGTCCAAGGTCAGAGAGGTCAGCGAATGCCGAGT,3.1,3.68,-0.551,-0.132,3.56,6.27,10.9,6.31,2.51,5.22,5.53,6.82,7.65,3.12,6.52,4.47,2.86,5.7
TCTAGCAGGCAAGAGGGTCACTCAAGAGGTACGG,0.584,0.0219,-0.412,-0.872,0.722,1.62,-0.663,2.3,-0.406,1.92,2.42,2.15,1.93,-0.113,2.5,1.47,-0.453,0.595
GCGACTGGGGCATCAGCAGGTCACCATAACTTAA,4,4.06,-0.0316,-0.625,2.67,2.2,0.0166,3.04,0.0286,2.53,3.25,3.79,2.47,-0.121,2.14,3.02,1.44,0.619
TATACAGGGTCAAAGCCCAGAGTACGAATGTCGA,2.27,4.44,3.06,1.86,2.91,3.69,0.241,4.55,0.678,4.28,2.97,5.26,4.63,3.03,5.9,3.23,0.46,2.85
CCTAGCAGGCCAGGGTGACTCAAGCATTTCGCTT,0.555,0.0938,-1.83,-1.19,-0.646,-0.537,-0.777,-0.0885,-0.299,0.148,0.018,-0.0591,-0.113,-0.702,-0.00102,0.244,-0.395,-0.814
CGACCAAGGTCAGAGAGGTCAGTGAATGCCGAGT,2.95,3.5,0.125,-0.614,5.33,6.21,12.7,5.78,2.47,5.18,5.37,6.34,7.04,3.34,5.82,4.15,2.11,5.63
CGTCCAAGGTCATGGTCAGTGAAAGAGACTCGAA,3.19,3.62,0.127,0.155,3.09,3.98,0.701,4.83,1.11,5.11,4.01,6.19,6.11,3.84,5.98,3.92,2.89,2.52
CTAACTAGGTCATCCAGGACAGTGAATACATTGA,8.55,8.68,3.4,1.83,2.45,2.07,1.37,2.83,0.768,3.88,2.94,4.11,4.62,2.34,3.07,3.84,2.16,2.32
CATACAGGGTCAGCTAGGCCAGAGTGGGGACGGC,1.06,2.57,-0.069,1.07,1.44,2.19,0.0916,2.78,0.651,4.03,3.76,4.58,4.75,1.4,4.23,3.12,1.52,1.59
